# Test results: the supplement of paper PMC8728848
# Shown is part of a subset that was picked to be rich in the strongest signals.
# Columns and labels:
# Experiment in all cases: glycan array binding signal (z-score within array); higher = stronger binding
# Settings in all cases: glycan notation: IUPAC condensed, linker removed
# [1] = target: Neu5Ac(a2-3)Gal(b1-3)GlcNAc(b1-3)GalNAc
# Procedure, shortened: (§1)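 Glycan array data came from 3228 arrays in the Consortium for Functional Glycomics database, and only arrays with an available protein sequence were kept. Glycan names were put into IUPAC-condensed notation, and columns mapping to the same glycan were averaged. The binding signal is a within-array Z-score, averaged across arrays of one protein sequence run at different concentrations or buffers and across linkers. A negative Z-score can be read as non-binding.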
# [2] = target: Neu5Ac(a2-3)Gal(b1-4)GlcNAc(b1-3)Gal(b1-4)GlcNAc(b1-3)Gal(b1-4)GlcNAc
# Procedure, shortened: as §1
# [3] = target: Neu5Ac(a2-3)Gal(b1-4)GlcNAc(b1-6)[Gal(b1-3)]GalNAc
# Procedure, shortened: as §1
# [4] = target: Neu5Ac(a2-3)Gal(b1-4)[Fuc(a1-3)]GlcNAc(b1-3)Gal
# Procedure, shortened: as §1
# [5] = target: Neu5Ac(a2-3)Gal(b1-4)[Fuc(a1-3)]GlcNAc(b1-3)Gal(b1-4)GlcNAc
# Procedure, shortened: as §1
# [6] = target: Neu5Ac(a2-3)Gal(b1-4)[Fuc(a1-3)]GlcNAc(b1-3)GalNAc
# Procedure, shortened: as §1
# [7] = target: Neu5Ac(a2-3)Gal6S(b1-4)[Fuc(a1-3)]GlcNAc
# Procedure, shortened: as §1
# [8] = target: Neu5Ac(a2-6)Gal(b1-4)GlcNAc6S
# Procedure, shortened: as §1
# [9] = target: Neu5Ac(a2-8)Neu5Ac(a2-3)[GalNAc(b1-4)]Gal(b1-4)Glc
# Procedure, shortened: as §1
# [10] = target: Neu5Ac(a2-8)Neu5Ac(a2-8)Neu5Ac(a2-3)[GalNAc(b1-4)]Gal(b1-4)Glc
# Procedure, shortened: as §1
binder,measurement,setting,value
"RetS (Pseudomonas aeruginosa), Q9HUV7 (protein) MVRLRIAIGLLVSFLLLLLGPMSPAVADDAGVSSVPLQTTATTPSANQNWRLLRDESAQLRIADVLQRKEQFRPLAKRSFIFPASPQAVWLQVQLPAQKVPSWLWIFAPRVQYLDYYLVQDGQLVRDQHTGESRPFQERPLPSRSYLFSLPVDGKPMTLYVRMTSNHPLMAWFDQIDEAGLVGLEKPAYAFGMLLGGMLLLLMYNLIRFAYSRSASSLWLAAVHAALAVCAAANLGLVAFWLPGLKFNQSLTADLGALGAAVSLLWFACSFFRGTAESRLNRLLQGEALLILAVGAIIAFTQQLWFSWLIYLLVILSSLSVPLIAAWHWYRGYQPARLIVAGMIVFNAGFMVFLPVLFGTKQLDPGWLVLGVFSFATLAGLVLSVSLTERQRLIQQLNLQQRTSEAAHTAELQTKAEFLAKISHEIRTPMNGVLGMTELLLGTPLSAKQRDYVQTIHSAGNELLTLINEILDISKLESGQIELDEVQFDLNALIEDCLDIFRVKAEQQRIELISFTQPQVPRVIGGDPTRLRQVVLSLLDNAFKQTEEGEILLVVALDDQGETPRLRIAVQDSGHPFDAKEREALLTAELHSGDFLSASKLGSHLGLIIARQLVRLMGGEFGIQSGSSQGTTLSLTLPLDPQQLENPTADLDGPLQGARLLVVDDNETCRKVLVQQCSGWGLNVSAVSSGKEALAQLRTKAHLREYFDVVLLDQDMPGMTGMQLAAKIKEDPNLNHDILLIMLTGISNAPSKIIARNAGIKRILAKPVAGYTLKATLADELAQRGVSGVTNYLQPAKEAQAPSLPSDFRILVAEDNSISTKVIRGMLNKLNLQPDTASNGQEALSAMKATQYDLVLMDCEMPVLDGFSATEQLRAWEAHEQRPHTPVVALTAHILSEHKERARLVGMDGHMAKPVELSQLRELIAYWVGERDRRRQGDALPS",glycan array binding signal (z-score),[1],-0.17
same,glycan array binding signal (z-score),[2],0.517
same,glycan array binding signal (z-score),[3],-0.343
same,glycan array binding signal (z-score),[4],-0.075
same,glycan array binding signal (z-score),[5],1.76
same,glycan array binding signal (z-score),[6],3.56
same,glycan array binding signal (z-score),[7],-0.246
same,glycan array binding signal (z-score),[8],0.369
same,glycan array binding signal (z-score),[9],0.67
same,glycan array binding signal (z-score),[10],0.181
